# Data as given in article PMC7862700, “An all-to-all approach to the identification of sequence-specific readers for epigenetic DNA modifications on cytosine”.
# Columns and labels:
# Assay in all cases: DAPPL (digital affinity profiling via proximity ligation, sequencing); 10 mM Tris-HCl pH 7.5, 50 mM NaCl, 1 mM DTT, 4% glycerol, room temperature, 30 min; GST-TFs on glutathione beads, 16-mer random dsDNA library, 0.1% formaldehyde crosslink after washing; high values mean tight binding
# Details in all cases: protein: recombinant; tags: N-terminal GST; dsDNA, one strand shown
# ERF = target: T1, ERF (Homo sapiens, UniProt P50548 1-548)
# T1 sequence: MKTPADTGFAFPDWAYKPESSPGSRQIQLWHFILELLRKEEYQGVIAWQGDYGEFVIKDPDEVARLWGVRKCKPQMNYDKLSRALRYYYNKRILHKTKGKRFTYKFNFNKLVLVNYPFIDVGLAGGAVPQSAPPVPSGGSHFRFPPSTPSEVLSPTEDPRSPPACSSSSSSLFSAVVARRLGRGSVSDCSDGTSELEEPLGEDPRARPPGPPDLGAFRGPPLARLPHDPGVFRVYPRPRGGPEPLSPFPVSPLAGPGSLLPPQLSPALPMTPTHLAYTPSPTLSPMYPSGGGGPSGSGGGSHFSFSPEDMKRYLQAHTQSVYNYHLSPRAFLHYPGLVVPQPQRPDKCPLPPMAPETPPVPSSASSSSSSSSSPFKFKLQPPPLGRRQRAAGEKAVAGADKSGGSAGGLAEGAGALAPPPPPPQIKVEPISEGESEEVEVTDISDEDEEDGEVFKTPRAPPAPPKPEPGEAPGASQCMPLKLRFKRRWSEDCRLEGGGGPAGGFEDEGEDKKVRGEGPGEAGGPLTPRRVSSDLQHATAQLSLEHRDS
# Procedure, shortened: (§1)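 Sequencing on an Illumina NextSeq500 followed washing, crosslinking with 0.1% formaldehyde, proximity ligation (BsaI/T4 ligase, 1 h, 37 °C) and PCR amplification of pools that had been incubated for 30 min at room temperature with 200 nmole of a random double-stranded 16-mer DNA library in Tris/NaCl/DTT/glycerol buffer. Each pool held DNA-barcoded human transcription factors, expressed in yeast as GST fusions and captured on glutathione beads, plus a tag-only sample. Binding signal is a hexamer's read frequency for a factor divided by its frequency in the tag-only sample.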
# ETV3L = target: T2, ETV3L (Homo sapiens, UniProt Q6ZN32 1-361)
# T2 sequence: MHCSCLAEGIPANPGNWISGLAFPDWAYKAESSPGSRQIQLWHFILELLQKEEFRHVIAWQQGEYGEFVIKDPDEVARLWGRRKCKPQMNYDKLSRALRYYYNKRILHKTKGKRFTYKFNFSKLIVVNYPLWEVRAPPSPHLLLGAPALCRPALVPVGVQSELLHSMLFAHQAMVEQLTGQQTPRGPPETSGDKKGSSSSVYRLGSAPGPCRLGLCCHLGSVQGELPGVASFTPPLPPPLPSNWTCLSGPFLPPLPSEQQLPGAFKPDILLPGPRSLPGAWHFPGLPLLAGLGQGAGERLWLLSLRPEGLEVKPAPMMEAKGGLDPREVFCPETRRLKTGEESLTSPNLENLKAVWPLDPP
# Procedure, shortened: as §1
# ETS2 = target: T3, ETS2 (Homo sapiens, UniProt P15036 1-469)
# T3 sequence: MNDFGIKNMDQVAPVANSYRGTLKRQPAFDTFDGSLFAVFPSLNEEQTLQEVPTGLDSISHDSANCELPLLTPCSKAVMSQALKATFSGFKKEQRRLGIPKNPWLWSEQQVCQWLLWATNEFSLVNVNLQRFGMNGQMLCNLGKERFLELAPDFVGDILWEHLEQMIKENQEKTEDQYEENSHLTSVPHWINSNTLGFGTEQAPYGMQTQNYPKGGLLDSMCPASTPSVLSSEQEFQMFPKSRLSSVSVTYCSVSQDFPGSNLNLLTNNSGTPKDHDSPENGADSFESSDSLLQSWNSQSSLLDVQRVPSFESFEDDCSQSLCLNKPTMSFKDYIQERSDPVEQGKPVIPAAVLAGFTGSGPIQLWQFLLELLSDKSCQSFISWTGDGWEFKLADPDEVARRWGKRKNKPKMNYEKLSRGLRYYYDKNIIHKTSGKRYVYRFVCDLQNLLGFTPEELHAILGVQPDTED
# Procedure, shortened: as §1
# SPDEF = target: T4, SPDEF (Homo sapiens, UniProt O95238 1-335)
# T4 sequence: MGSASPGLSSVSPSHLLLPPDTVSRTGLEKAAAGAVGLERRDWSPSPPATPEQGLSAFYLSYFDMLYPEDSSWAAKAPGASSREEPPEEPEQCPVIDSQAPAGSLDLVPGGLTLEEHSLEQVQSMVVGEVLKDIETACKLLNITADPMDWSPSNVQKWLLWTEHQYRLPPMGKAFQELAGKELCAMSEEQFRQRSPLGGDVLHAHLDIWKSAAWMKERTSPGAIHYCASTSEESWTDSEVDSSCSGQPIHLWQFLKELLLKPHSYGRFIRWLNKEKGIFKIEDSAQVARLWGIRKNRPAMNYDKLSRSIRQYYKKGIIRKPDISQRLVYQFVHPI
# Procedure, shortened: as §1
# ETV7 = target: T5, ETV7 (Homo sapiens, UniProt Q9Y603 1-341)
# T5 sequence: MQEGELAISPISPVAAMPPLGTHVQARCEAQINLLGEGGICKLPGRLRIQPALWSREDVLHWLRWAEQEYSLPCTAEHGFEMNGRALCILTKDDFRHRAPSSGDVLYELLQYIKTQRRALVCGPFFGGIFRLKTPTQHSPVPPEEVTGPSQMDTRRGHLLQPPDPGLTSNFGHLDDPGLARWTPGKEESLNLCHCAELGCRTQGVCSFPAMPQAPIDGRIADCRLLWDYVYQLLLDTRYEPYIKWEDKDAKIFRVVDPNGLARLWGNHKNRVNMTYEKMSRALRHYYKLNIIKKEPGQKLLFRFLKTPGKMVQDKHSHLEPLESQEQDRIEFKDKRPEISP
# Procedure, shortened: as §1
# ELF5 = target: T6, ELF5 (Homo sapiens, UniProt Q9UKW6-2 1-255)
# T6 sequence: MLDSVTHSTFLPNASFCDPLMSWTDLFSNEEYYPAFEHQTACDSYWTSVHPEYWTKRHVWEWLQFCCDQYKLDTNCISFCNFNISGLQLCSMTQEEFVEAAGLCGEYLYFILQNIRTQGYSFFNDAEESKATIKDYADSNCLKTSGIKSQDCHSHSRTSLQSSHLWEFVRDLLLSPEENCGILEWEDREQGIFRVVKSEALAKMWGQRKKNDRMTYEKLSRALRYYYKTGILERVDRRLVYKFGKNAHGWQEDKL
# Procedure, shortened: as §1
# ETV3 = target: T7, ETV3 (Homo sapiens, UniProt P41162-2 1-143)
# T7 sequence: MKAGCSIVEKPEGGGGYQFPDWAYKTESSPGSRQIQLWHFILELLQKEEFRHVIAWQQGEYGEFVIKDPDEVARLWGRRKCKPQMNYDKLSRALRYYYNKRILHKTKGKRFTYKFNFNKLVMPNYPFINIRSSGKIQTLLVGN
# Procedure, shortened: as §1
# ETV6 = ETV6 (Homo sapiens, UniProt P41212 1-452)
# Procedure, shortened: as §1
# Sequence of ETV6 (P41212 whole entry): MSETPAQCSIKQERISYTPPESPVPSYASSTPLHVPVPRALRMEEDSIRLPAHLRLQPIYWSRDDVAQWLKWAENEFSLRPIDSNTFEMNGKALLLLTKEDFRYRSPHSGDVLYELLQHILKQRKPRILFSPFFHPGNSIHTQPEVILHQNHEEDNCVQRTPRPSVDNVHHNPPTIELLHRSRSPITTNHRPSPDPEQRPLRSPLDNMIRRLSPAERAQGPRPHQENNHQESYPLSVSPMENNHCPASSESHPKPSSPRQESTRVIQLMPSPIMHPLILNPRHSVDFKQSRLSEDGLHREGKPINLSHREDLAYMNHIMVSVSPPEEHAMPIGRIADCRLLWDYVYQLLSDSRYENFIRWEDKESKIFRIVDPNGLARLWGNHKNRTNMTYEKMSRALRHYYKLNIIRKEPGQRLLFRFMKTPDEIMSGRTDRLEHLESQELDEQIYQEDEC
Sequence,binding signal (ERF),binding signal (ETV3L),binding signal (ETS2),binding signal (SPDEF),binding signal (ETV7),binding signal (ELF5),binding signal (ETV3),binding signal (ETV6)
CTCTAA,"1.44 fold enrichment (6-mer frequency, TF over GST control)","1.37 fold enrichment (6-mer frequency, TF over GST control)","1.32 fold enrichment (6-mer frequency, TF over GST control)","1.19 fold enrichment (6-mer frequency, TF over GST control)","1.27 fold enrichment (6-mer frequency, TF over GST control)","1.34 fold enrichment (6-mer frequency, TF over GST control)","1.24 fold enrichment (6-mer frequency, TF over GST control)","1.26 fold enrichment (6-mer frequency, TF over GST control)"
CAATGC,"1.08 fold enrichment (6-mer frequency, TF over GST control)","1.15 fold enrichment (6-mer frequency, TF over GST control)","1.15 fold enrichment (6-mer frequency, TF over GST control)","1.2 fold enrichment (6-mer frequency, TF over GST control)","1.24 fold enrichment (6-mer frequency, TF over GST control)","1.13 fold enrichment (6-mer frequency, TF over GST control)","1.2 fold enrichment (6-mer frequency, TF over GST control)","1.24 fold enrichment (6-mer frequency, TF over GST control)"
TTTGGT,"1.49 fold enrichment (6-mer frequency, TF over GST control)","1.36 fold enrichment (6-mer frequency, TF over GST control)","1.43 fold enrichment (6-mer frequency, TF over GST control)","1.28 fold enrichment (6-mer frequency, TF over GST control)","1.45 fold enrichment (6-mer frequency, TF over GST control)","1.4 fold enrichment (6-mer frequency, TF over GST control)","1.39 fold enrichment (6-mer frequency, TF over GST control)","1.36 fold enrichment (6-mer frequency, TF over GST control)"
TGCATG,"1.06 fold enrichment (6-mer frequency, TF over GST control)","1.27 fold enrichment (6-mer frequency, TF over GST control)","1.06 fold enrichment (6-mer frequency, TF over GST control)","1.06 fold enrichment (6-mer frequency, TF over GST control)","1.06 fold enrichment (6-mer frequency, TF over GST control)","1.01 fold enrichment (6-mer frequency, TF over GST control)","1.1 fold enrichment (6-mer frequency, TF over GST control)","1.08 fold enrichment (6-mer frequency, TF over GST control)"
ATGATC,"1.33 fold enrichment (6-mer frequency, TF over GST control)","1.22 fold enrichment (6-mer frequency, TF over GST control)","1.16 fold enrichment (6-mer frequency, TF over GST control)","1.27 fold enrichment (6-mer frequency, TF over GST control)","1.22 fold enrichment (6-mer frequency, TF over GST control)","1.22 fold enrichment (6-mer frequency, TF over GST control)","1.2 fold enrichment (6-mer frequency, TF over GST control)","1.19 fold enrichment (6-mer frequency, TF over GST control)"
CGTAAC,"1.09 fold enrichment (6-mer frequency, TF over GST control)","1.08 fold enrichment (6-mer frequency, TF over GST control)","1.15 fold enrichment (6-mer frequency, TF over GST control)","1.17 fold enrichment (6-mer frequency, TF over GST control)","1.07 fold enrichment (6-mer frequency, TF over GST control)","1.12 fold enrichment (6-mer frequency, TF over GST control)","1.16 fold enrichment (6-mer frequency, TF over GST control)","1.06 fold enrichment (6-mer frequency, TF over GST control)"
ATGGGT,"1.36 fold enrichment (6-mer frequency, TF over GST control)","1.27 fold enrichment (6-mer frequency, TF over GST control)","1.37 fold enrichment (6-mer frequency, TF over GST control)","1.42 fold enrichment (6-mer frequency, TF over GST control)","1.41 fold enrichment (6-mer frequency, TF over GST control)","1.34 fold enrichment (6-mer frequency, TF over GST control)","1.3 fold enrichment (6-mer frequency, TF over GST control)","1.33 fold enrichment (6-mer frequency, TF over GST control)"
